Measured values taken from PubChem BioAssay AID1347426 (Functional Genomics Laboratory (NCATS/FGL), 2020).
The campaign covered roughly 31,000 sequences. About 1,400 (4.5%) were called active.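 How the source made its calls: active means median seed-adjusted z-score above 1 or below -1; inactive means the rest.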 This excerpt belongs to a sample that is enriched for actives.

Experiment: Novel Modifiers of Survival Motor Neuron (SMN) Protein: Gene Identification via Genome-wide siRNA Screen;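 further: luminescence tracks full-length SMN protein made from the SMN2 reporter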
Conditions: HEK293T SMN2-luciferase reporter, siRNA knockdown, 72 h; actives lie on both sides
How it was run: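 HEK293T cells stably carrying an SMN2 promoter/splicing cassette–luciferase reporter were reverse-transfected with 1 pmol siRNA per well (druggable-genome library, 3 siRNAs per gene) and grown 72 h at 37 °C. Luminescence, normalized to negative-control siRNA and log10-transformed, was scored as MAD.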
For CUAGUUUGUUGCAAAAUAATT against CDKN2C, the median seed-adjusted z-score was -0.0789 (inactive). For GGAGCGCAAGAUCACCUUATT against SSTR1, the median seed-adjusted z-score was 0.285 (inactive). For CAGUGAUGGUUAAGAACGATT against A2M, the median seed-adjusted z-score was -1.96 (active). For GCACUUGUAUAAUCAGACUTT against MRLC2, the median seed-adjusted z-score was -0.492 (inactive). With GGAUGUGCACUCUCAUUGATT against COPA the median seed-adjusted z-score was -0.807 (inactive). In the case of GCACUAGCAGAGUCCGAAATT against OPRK1, the median seed-adjusted z-score is reported as -1.08 (active). With GGAUCAAGACGUGAACGAUTT against CPSF6 the median seed-adjusted z-score was -2.38 (active). In the case of UGAGCACAAUCAAGUCUAATT against BRD4, the median seed-adjusted z-score is reported as 1.13 (active). In the case of GCACUGGACCAAUACAAGUTT against GPR84, the median seed-adjusted z-score is reported as 0.285 (inactive). With UCACGCUCCUGGACCAUUUTT against SLC6A3 the median seed-adjusted z-score was 0.457 (inactive). With UGCUUGGCGACUUCAGUAATT against AKR1C2 the median seed-adjusted z-score was -0.109 (inactive). With CCUCAUCAACUCUGACAUATT against LMO2 the median seed-adjusted z-score was 0 (inactive). For GGUUGAAGAUGGUACUCCUTT against ADAMTS20, the median seed-adjusted z-score was 1.44 (active). For CGGUAUCUAUGACACUGCATT against SLC25A5, the median seed-adjusted z-score was -0.0501 (inactive). For CAGUGUUCCUAUUAGAUGATT against LONP2, the median seed-adjusted z-score was 1.52 (active). With CCCUUAAUAGAGAGAGUUATT against AADAT the median seed-adjusted z-score was 0.0891 (inactive). With GCAUUCAUCACUUCGAAAATT against BNC2 the median seed-adjusted z-score was -0.0556 (inactive). With GGAUUCAUCCUUACCCUCATT against PPP2R4 the median seed-adjusted z-score was 0.318 (inactive). In the case of CCAUCAAGCUCUACAAGGATT against TOP3B, the median seed-adjusted z-score is reported as -1.11 (active). With GGUCAUACACGGGAUCUCUTT against SLC30A2 the median seed-adjusted z-score was -0.402 (inactive). With GGAAGUUCAUUACCAGAAUTT against PLCZ1 the median seed-adjusted z-score was 0 (inactive). With GAGUGCAAUUGGAACCUGATT against ARHGAP30 the median seed-adjusted z-score was 0.0946 (inactive). For AGAACAUCCUGAUAGACCUTT against PIM2, the median seed-adjusted z-score was 0.00597 (inactive). With CAUUCAAAUUUACCCUGUATT against POLR2H the median seed-adjusted z-score was -2.74 (active). For GGUCAACAAUGCUUAUGCATT against DHRS1, the median seed-adjusted z-score was 0 (inactive). With GCAAGAAAAAUCUAAGGAATT against ZNF57 the median seed-adjusted z-score was 0 (inactive). For GGCAUGACCUCAUCACAGUTT against RNASE7, the median seed-adjusted z-score was 1.07 (active). For CCAGAGUCCUGUUCGAUUUTT against USP30, the median seed-adjusted z-score was -0.646 (inactive). In the case of CAGGAGCAGUUAGACUUAATT against DNALI1, the median seed-adjusted z-score is reported as 0.699 (inactive). For CCCUGAACAUACCUACUGATT against BRS3, the median seed-adjusted z-score was 0.224 (inactive). With CAUAUGAUCCAGACAAGAATT against ZNF425 the median seed-adjusted z-score was 0.0841 (inactive). With GCAUGCAGCCUUGAAGAUATT against CRYZL1 the median seed-adjusted z-score was 0.0481 (inactive). For GCCUGUCCUUCUCCAUUGATT against ISX, the median seed-adjusted z-score was 1.99 (active). In the case of GGCUCAACAUGGACCGGAUTT against BCAT2, the median seed-adjusted z-score is reported as 0.0438 (inactive). For GACCUGCCGUGAUAUCGUUTT against PSMA3, the median seed-adjusted z-score was -0.81 (inactive). In the case of GGGUCAUGUUUGGUUAGAATT against IMMP1L, the median seed-adjusted z-score is reported as -0.444 (inactive). For CACUGACUCGGAAACUGCATT against IGF2BP3, the median seed-adjusted z-score was -0.636 (inactive). With AGACUUUGUUGUUACACUUTT against SYPL1 the median seed-adjusted z-score was -0.457 (inactive). With CAAAGUCCAUGGAGUCUUUTT against RASA4 the median seed-adjusted z-score was -1.11 (active). In the case of CAUGUGCAGUACAUCCAUATT against TIMP3, the median seed-adjusted z-score is reported as -1.05 (active). In the case of GAGAUUGGGUGGAAGAGAATT against FOXD2, the median seed-adjusted z-score is reported as -0.0853 (inactive). For CGACCCUUGAAGUUCAAUATT against EFTUD2, the median seed-adjusted z-score was -1.25 (active). In the case of GGAUGAUAAUGCUAAUCCATT against PPP1R3A, the median seed-adjusted z-score is reported as -0.241 (inactive). In the case of “UACCAGAUCUCAAAAAGAATT against CCR5”, the median seed-adjusted z-score is reported as -0.0281 (inactive). In the case of CAACAAAAGUUUCAUGCUATT against STK35, the median seed-adjusted z-score is reported as 0.519 (inactive). With CCUCUUCCACCGCUACUUCTT against TREX2 the median seed-adjusted z-score was -0.918 (inactive). For CGAACGACAGUUCCACAAATT against PDE6A, the median seed-adjusted z-score was 1.25 (active). In the case of GCACUUUACCAUUAGACAATT against LDB2, the median seed-adjusted z-score is reported as -0.0847 (inactive). For GCAUCUUUUGGAGAUCGAATT against TC2N, the median seed-adjusted z-score was 0.461 (inactive). In the case of GGAAUGCUAAGUUCCGAGATT against ARFGAP1, the median seed-adjusted z-score is reported as 0.123 (inactive). With GUAUUUCGAGUAAGUCUAATT against TTPA the median seed-adjusted z-score was -0.208 (inactive). For GCCCAGGAAAGAUAAGGCATT against PTH1R, the median seed-adjusted z-score was -0.521 (inactive). In the case of CGACUGAACAAACCCUAUATT against ERCC3, the median seed-adjusted z-score is reported as 0.155 (inactive). With CCAUCUCCUACAUCGCCGATT against APBA2 the median seed-adjusted z-score was 1.66 (active). With CGAUGAAGGGUUCCGAUUATT against CR1 the median seed-adjusted z-score was 0.143 (inactive). With GGCACAUGGUUAACCUGGATT against GPX4 the median seed-adjusted z-score was -1.18 (active). With AGCUGACCGAGUUCCUGCATT against GAL3ST1 the median seed-adjusted z-score was 0.263 (inactive). In the case of GAAAUUGCCUAUUACUCUUTT against SLC19A2, the median seed-adjusted z-score is reported as -0.679 (inactive). In the case of GAUACUCGUAUUAAGCCUATT against USP32, the median seed-adjusted z-score is reported as 0.484 (inactive). With GGACGAGAAUGGGAAGAUUTT against ARD1A the median seed-adjusted z-score was -1.05 (active). In the case of CGGCAAGAGUGUCCAGUAUTT against RNF5, the median seed-adjusted z-score is reported as -0.0342 (inactive). For CGAGACGUAUUAUAUCUUUTT against COL4A3BP, the median seed-adjusted z-score was 0.0391 (inactive). For CAGAAUCAGCUGGAAGAAATT against BAIAP2, the median seed-adjusted z-score was -0.0497 (inactive). With GGCUUUUUAGAUUUCGAAATT against TIGD7 the median seed-adjusted z-score was -0.116 (inactive). With CUGUAGAUCUUUGUCAAAATT against DUS4L the median seed-adjusted z-score was 0.525 (inactive). In the case of GCAUGAACUGAAACCCAAUTT against SMURF1, the median seed-adjusted z-score is reported as -1.4 (active). For GCACUUUAGAAUCACACGATT against TRMT6, the median seed-adjusted z-score was 0.069 (inactive). With CAGCUGUACCGAUUAAGCATT against MEP1A the median seed-adjusted z-score was 0.209 (inactive). For CCAGGUCCAUGGAAAGAAATT against NEIL2, the median seed-adjusted z-score was -0.256 (inactive). With CGUUCUAUCAACAAACUCATT against EIF2S1 the median seed-adjusted z-score was -0.175 (inactive). In the case of CUCCUACAGUGCUAUCAGATT against ENPP2, the median seed-adjusted z-score is reported as -0.305 (inactive). For CAUCCGACAUUGAAGUUGATT against B2M, the median seed-adjusted z-score was -0.367 (inactive). For CAGUGGAUCUAUAUGAACATT against KIT, the median seed-adjusted z-score was -0.686 (inactive). For GAUUAAUCCUUCAAUGAUUTT against TAF9B, the median seed-adjusted z-score was -0.0247 (inactive). For GGAAAUCUCGUGAUUUUCATT against TEAD1, the median seed-adjusted z-score was 1.31 (active). With UGCUUAUGAUCAACAUUUATT against LSM3 the median seed-adjusted z-score was -1.36 (active). In the case of AAUUCCUCUUCAACAUGUATT against HOXD9, the median seed-adjusted z-score is reported as -0.123 (inactive). In the case of CGGUGCUGCUAGACGUGAATT against HSPB6, the median seed-adjusted z-score is reported as 0.394 (inactive). With GCAGACCACCUGAAUAUGATT against TRO the median seed-adjusted z-score was 2.04 (active). In the case of CGCGGUGCAUAUGAAGAUATT against PIGM, the median seed-adjusted z-score is reported as 1.36 (active). For CAACCACUGUGAGACGAAATT against MFGE8, the median seed-adjusted z-score was 0.0367 (inactive). In the case of GUGUGAAGGUAGACCGUGATT against SPATA20, the median seed-adjusted z-score is reported as 0 (inactive). For GGAAUAGAACAAUUGAAAATT against ZDHHC3, the median seed-adjusted z-score was 0.229 (inactive). In the case of CGUCUUCCUUGUGCGCCUATT against COL20A1, the median seed-adjusted z-score is reported as -0.0033 (inactive). With CCCUUGUAGUGAAACGGAATT against CYP4F8 the median seed-adjusted z-score was 0.756 (inactive). With CAACCAAGGUCAGUCUUAUTT against TFCP2L1 the median seed-adjusted z-score was -0.246 (inactive). In the case of GCAUGAACAUUACGGAUAUTT against CARS, the median seed-adjusted z-score is reported as 0 (inactive). In the case of GGACCGCUACUCUGAGUAUTT against KCNH6, the median seed-adjusted z-score is reported as 0.424 (inactive). With CAGCUGUUCUCAUAUGCUATT against ATP5G3 the median seed-adjusted z-score was 0 (inactive). For AUGUCACGCUGGUGCCCUATT against IFI30, the median seed-adjusted z-score was 0.401 (inactive). In the case of ACUGUGAAAUUGGACCAAUTT against RABIF, the median seed-adjusted z-score is reported as 0 (inactive). In the case of CUUUCUAGCAGUCACCAUATT against CIR, the median seed-adjusted z-score is reported as -0.197 (inactive). For CCAUAACGGUGGAUGAGUATT against MPPED2, the median seed-adjusted z-score was 0.418 (inactive). For GCAAGAAUCCCUAAAGCAUTT against BAG2, the median seed-adjusted z-score was -0.87 (inactive). In the case of CACCGGAGGUUUAUCACAATT against AMDHD2, the median seed-adjusted z-score is reported as -0.0707 (inactive). With GGAGAUACCUGGUCUCUUUTT against ADAM21 the median seed-adjusted z-score was 0 (inactive). With CAAGACUGCUGAUGAGUUUTT against HSD17B3 the median seed-adjusted z-score was 0.734 (inactive). For GGACCCAAUCAACUCAAUATT against SS18, the median seed-adjusted z-score was 0.34 (inactive). With AGCUCCCUGCCUUUAAUAATT against CHPF the median seed-adjusted z-score was 0.248 (inactive). With CGACAAUCUAACUUCCGUATT against CYTH3 the median seed-adjusted z-score was 0.196 (inactive). With UGCCCGCUGUAGAUGAGAATT against APOC2 the median seed-adjusted z-score was -0.0599 (inactive). For CGGAAAGUACUUAAACGGATT against PIAS4, the median seed-adjusted z-score was 0.265 (inactive). In the case of CACGGUAUCUCAACCGGAATT against HGS, the median seed-adjusted z-score is reported as 1.16 (active). In the case of CAUCCAGCAUACAAAAGAATT against FCRL3, the median seed-adjusted z-score is reported as -0.642 (inactive). In the case of UGAGCGAGUUGAUUUCACATT against ATF5, the median seed-adjusted z-score is reported as 0.233 (inactive). For CGUAGUAUAUUAACAAGUATT against MKKS, the median seed-adjusted z-score was 1.03 (active). For GCUGUGCUAUGGGAGUUAATT against ADH1A, the median seed-adjusted z-score was 0.624 (inactive). In the case of CGGGAUUUAUAGGCAAUGATT against RNASEH1, the median seed-adjusted z-score is reported as -0.0205 (inactive).
